Measurements as given in PubChem BioAssay AID1159580 (chemical genetic matrix, 2015).
Several values for one entry are separate records, joined by “and”; a condition that tells them apart may be missing. Equal entries are not always repeated. Out of some 5,500 compounds screened, about 2,000 (36%) were called active. Inconclusive results (about 18%) are left out. No stated cut-off is given here; in the data, active means normalized growth mostly below about 0.91 (no sharp cut-off); inconclusive means no clear call, values can overlap the other calls; inactive means mostly above about 0.92. Some of the results follow.

Assay: chemical genetic growth profiling, strain panel (AID 1159580);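 further: tested at 20 µM; growth read once vehicle control cultures reached saturation at 30 °C; 1 = growth at the plate median or of vehicle wells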
Conditions: S. cerevisiae deletion strains, growth OD

Measured: normalized growth

COc1ccc2c(c1OC)C(=O)O[C@H]2[C@H]1c2cc3c(cc2CCN1C)OCO3
inactive: locus YAL013W, strain DEP1, stronger effect = lower value 0.997 | locus YAL021C, strain ccr4, stronger effect = lower value 0.987 | locus YAL026C, strain drs2, stronger effect = lower value 1.01 | locus YAL030W, strain snc1, stronger effect = lower value 1 | locus YBL061C, strain skt5, stronger effect = lower value 0.997 | locus YBR009C, strain hhf1, stronger effect = lower value 1.01 | locus YBR021W, strain FUR4, stronger effect = lower value 1 | locus YBR023C, strain chs3, stronger effect = lower value 0.988 | locus YBR171W, strain sec66, stronger effect = lower value 0.988 | locus YBR229C, strain ROT2, stronger effect = lower value 1.01 | locus YBR231C, strain swc5, stronger effect = lower value 1 | locus YBR279W, strain paf1, stronger effect = lower value 0.995 | locus YCL011C, strain gbp2, stronger effect = lower value 1 | locus YCL016C, strain dcc1, stronger effect = lower value 1 | locus YCL029C, strain bik1, stronger effect = lower value 1.02 | locus YCL061C, strain MRC1, stronger effect = lower value 1 | locus YCL069W, strain vba3, stronger effect = lower value 1 | locus YCR088W, strain abp1, stronger effect = lower value 1.01 | locus YDL005C, strain med2, stronger effect = lower value 0.997 | locus YDL035C, strain GPR1, stronger effect = lower value 1 | locus YDL040C, strain nat1, stronger effect = lower value 0.991 | locus YDL074C, strain BRE1, stronger effect = lower value 1.01 | locus YDL101C, strain DUN1, stronger effect = lower value 1.02 | locus YDL134C, strain PPH21, stronger effect = lower value 1 | locus YDL185W, strain tfp1, stronger effect = lower value 1 | locus YDL192W, strain arf1, stronger effect = lower value 1.01 | locus YDR001C, strain nth1, stronger effect = lower value 0.999 | locus YDR069C, strain doa4, stronger effect = lower value 1 | locus YDR101C, strain arx1, stronger effect = lower value 1 | locus YDR137W, strain rgp1, stronger effect = lower value 0.988 | locus YDR150W, strain NUM1, stronger effect = lower value 1 | locus YDR159W, strain sac3, stronger effect = lower value 0.989 | locus YDR162C, strain NBP2, stronger effect = lower value 0.966 | locus YDR195W, strain ref2 0.998 | locus YDR297W, strain sur2, stronger effect = lower value 1 | locus YDR318W, strain mcm21, stronger effect = lower value 1.01 | locus YDR334W, strain swr1, stronger effect = lower value 1 | locus YDR335W, strain msn5, stronger effect = lower value 0.989 | locus YDR388W, stronger effect = lower value 1.01 | locus YDR392W, strain spt3, stronger effect = lower value 0.928 | locus YDR502C, strain sam2, stronger effect = lower value 1 | locus YEL003W, strain gim4, stronger effect = lower value 0.998 | locus YEL037C, strain rad23, stronger effect = lower value 0.99 | locus YEL061C, strain CIN8 (second series), stronger effect = lower value 0.991 | locus YEL061C, strain CIN8, stronger effect = lower value 0.991 | locus YER015W, strain faa2, stronger effect = lower value 1 | locus YER016W, strain bim1, stronger effect = lower value 0.997 | locus YER110C, stronger effect = lower value 1.01 | locus YER111C, strain swi4, stronger effect = lower value 0.993 | locus YER155C, strain BEM2 (second series), stronger effect = lower value 0.994 | locus YER155C, strain BEM2, stronger effect = lower value 0.992 | locus YER167W, strain BCK2, stronger effect = lower value 1.01 | locus YFR010W, strain ubp6, stronger effect = lower value 1.01 | locus YGL078C, strain dbp3, stronger effect = lower value 1.01 | locus YGL086W, strain mad1, stronger effect = lower value 1 | locus YGL167C, strain pmr1, stronger effect = lower value 0.997 | locus YGL173C, strain kem1, stronger effect = lower value 0.993 | locus YGL227W, strain vid30, stronger effect = lower value 0.993 | locus YGL240W, strain doc1, stronger effect = lower value 1 | locus YGL248W, strain PDE1, stronger effect = lower value 1.01 | locus YGL253W, strain hxk2, stronger effect = lower value 0.994 | locus YGR078C, strain PAC10, stronger effect = lower value 0.992 | locus YGR135W, strain pre9, stronger effect = lower value 0.996 | locus YGR229C, strain SMI1, stronger effect = lower value 0.99 | locus YGR252W, strain gcn5, stronger effect = lower value 0.953 | locus YHR013C, strain ard1, stronger effect = lower value 0.974 | locus YHR027C, strain rpn1, stronger effect = lower value 0.992 | locus YHR030C, strain SLT2, stronger effect = lower value 1.01 and 1.04 | locus YHR079C, strain IRE1 (second series), stronger effect = lower value 1.02 | locus YHR079C, strain IRE1, stronger effect = lower value 1.05 | locus YHR094C, strain hxt1, stronger effect = lower value 1.01 | locus YHR129C, strain ARP1, stronger effect = lower value 1.02 | locus YHR142W, strain chs7, stronger effect = lower value 0.995 | locus YHR200W, strain rpn10, stronger effect = lower value 1 | locus YIL066C, strain RNR3, stronger effect = lower value 1 | locus YIL073C, strain SPO22, stronger effect = lower value 0.997 | locus YIL125W, strain kgd1, stronger effect = lower value 1.01 | locus YIR030C, strain dcg1, stronger effect = lower value 1.02 | locus YJL092W, strain hpr5, stronger effect = lower value 0.999 | locus YJL095W, strain BCK1 (second series), stronger effect = lower value 1 | locus YJL095W, strain BCK1, stronger effect = lower value 1.02 | locus YJL115W, strain asf1, stronger effect = lower value 0.995 | locus YJL129C, strain trk1, stronger effect = lower value 0.992 | locus YJL134W, strain LCB3, stronger effect = lower value 1 | locus YJL154C, strain vps35, stronger effect = lower value 0.997 | locus YJL164C, strain tpk1, stronger effect = lower value 0.991 | locus YJL166W, strain qcr8, stronger effect = lower value 0.994 | locus YJL168C, strain set2, stronger effect = lower value 1.01 | locus YJL187C, strain SWE1 (second series), stronger effect = lower value 1.01 | locus YJL187C, strain SWE1, stronger effect = lower value 0.999 | locus YJR043C, strain POL32, stronger effect = lower value 1.01 | locus YJR066W, strain TOR1, stronger effect = lower value 0.976
